Results filed as inconclusive are left out. Active and inactive are the calls of the source. The call rests on the fitted dose curve; in most records, active means well fitted curve in the direction sought with a large enough effect in the repeat runs; inconclusive means weak or mixed curves; inactive means no such curve, though single readings can be large; an effect the other way counts as inactive or inconclusive.
Legend:
[1] = qHTS RealTime-Glo MT Cell Viability Assay in HEK293 cells - 16 hour (AID 1224872); further: top concentration of the series differs between compounds; nearly all actives have a fitted effect of over 50% in size
Outline: (§1)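 Tox21 10K qHTS, HEK293, 600 cells/well, RealTime-Glo reagent co-dispensed with cells; 5 h preincubation, compound by pintool, 37 C, luminescence at 0–40 h.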

[2] = qHTS RealTime-Glo MT Cell Viability Assay in HepG2 cells - 8 hour (AID 1224873); further: nearly all actives have a fitted effect of over 55% in size
Outline: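 HepG2 cells (600/well) mixed with RealTime-Glo MT reagent, settled 5 h at 37 C/5% CO2 before compound addition. Nonlytic NanoLuc luminescence from viable-cell prosubstrate reduction read repeatedly during 40 h treatment at 37 C.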

[3] = qHTS RealTime-Glo MT Cell Viability Assay in HEK293 cells - 40 hour (AID 1224874); details: RealTime-Glo luminescence; max response: stronger effect = lower value; further: nearly all actives have a fitted effect of over 50% in size
Outline: (§2)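 Real-time viability in HEK293: signal arises when living cells convert a prosubstrate for NanoLuc in the medium, so luminescence tracks viable cell number. Compound (23 nL, DMSO) added 5 h post-seeding; kinetic reads at 0–40 h, 37 C.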

[4] = A CellTox Green Cytotoxicity Assay to monitor cytotoxicity in HEK293 cells - 24 hour (AID 1224875); further: series mostly up to about 77 µM; nearly all actives have a fitted effect of over 45% in size
Outline: (§3)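 Cells (HEK293, 600/well) and dye reagent are dispensed together. After 5 h at 37 C, 23 nL compound is pinned in. Plates stay at 37 C for 40 h with fluorescence read at 0h, 8h, 16h, 24h, 32h and 40h.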

[5] = A CellTox Green Cytotoxicity Assay to monitor cytotoxicity in HepG2 cells - 16 hour (AID 1224876); further: nearly all actives have a fitted effect of over 45% in size
Outline: (§4)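 Cells and non-lytic dye reagent are dispensed together (600 HepG2 cells/well) and incubated 5 h before DMSO compound transfer. Kinetic fluorescence is then recorded in the same wells during 40 h at 37 C.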

[6] = qHTS RealTime-Glo MT Cell Viability Assay in HepG2 cells - 32 hour (AID 1224877); further: nearly all actives have a fitted effect of over 55% in size
Outline: (§5)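 Cells + NanoLuc/prosubstrate dispensed (600 cells/well) → 5 h at 37 C/5% CO2 → compounds in DMSO transferred → 40 h incubation at 37 C, luminescence read at 0, 8, 16, 24, 32, 40 h.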

[7] = A CellTox Green Cytotoxicity Assay to monitor cytotoxicity in HepG2 cells - 24 hour (AID 1224878); further: nearly all actives have a fitted effect of over 45% in size
Outline: as §4

[8] = A CellTox Green Cytotoxicity Assay to monitor cytotoxicity in HepG2 cells - 40 hour (AID 1224879); further: nearly all actives have a fitted effect of over 40% in size
Outline: as §4

[9] = qHTS RealTime-Glo MT Cell Viability Assay in HEK293 cells - 0 hour (AID 1224880); further: top concentration of the series differs between compounds; nearly all actives have a fitted effect of over 45% in size
Outline: as §2

[10] = A CellTox Green Cytotoxicity Assay to monitor cytotoxicity in HEK293 cells - 32 hour (AID 1224881); further: nearly all actives have a fitted effect of over 40% in size
Outline: as §3

[11] = A CellTox Green Cytotoxicity Assay to monitor cytotoxicity in HepG2 cells - 0 hour (AID 1224882); further: nearly all actives have a fitted effect of over 35% in size
Outline: as §4

[12] = A CellTox Green Cytotoxicity Assay to monitor cytotoxicity in HepG2 cells - 32 hour (AID 1224883); further: nearly all actives have a fitted effect of over 50% in size
Outline: as §4

[13] = A CellTox Green Cytotoxicity Assay to monitor cytotoxicity in HEK293 cells - 8 hour (AID 1224884); further: nearly all actives have a fitted effect of over 35% in size
Outline: as §3

[14] = qHTS RealTime-Glo MT Cell Viability Assay in HepG2 cells - 16 hour (AID 1224885); further: nearly all actives have a fitted effect of over 50% in size
Outline: as §5

[15] = qHTS RealTime-Glo MT Cell Viability Assay in HEK293 cells - 24 hour (AID 1224886)
Outline: as §1

[16] = qHTS RealTime-Glo MT Cell Viability Assay in HEK293 cells - 8 hour (AID 1224887)
Outline: as §2

[17] = A CellTox Green Cytotoxicity Assay to monitor cytotoxicity in HEK293 cells - 16 hour (AID 1224888); further: nearly all actives have a fitted effect of over 35% in size
Outline: as §3

[18] = qHTS RealTime-Glo MT Cell Viability Assay in HepG2 cells - 0 hour (AID 1224889); further: nearly all actives have a fitted effect of over 50% in size
Outline: as §5

[19] = A CellTox Green Cytotoxicity Assay to monitor cytotoxicity in HepG2 cells - 8 hour (AID 1224890); further: nearly all actives have a fitted effect of over 45% in size
Outline: as §4

[20] = qHTS assay to identify small molecule antagonists of the estrogen receptor alpha (ER-alpha) signaling pathway using the BG1 cell line in the presence of 0.1 nM 17-beta-estradiol - cell viability counter screen (AID 1259241); further: nearly all actives have a fitted effect of over 40% in size
Outline: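 Live-cell protease activity (CellTiter-Fluor fluorescence, 30 min) was read in the same wells after VM7Luc4E2 cells had been exposed to compounds with 0.1 nM 17beta-estradiol for 22 hr at 37C.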
On the % scale 0 is the no-effect control and ±100 the full control effect.

O=P(O)(O)c1ccccc1
inactive: Potency [1] | outcome [2] | max response [3] 9.41% | Potency [4] | Potency [5] | Potency [6] | Potency [7] | Potency [8] | outcome [9] | Potency [10] | outcome [11] | Potency [12] | Potency [13] | Potency [14] | Potency [15] | Potency [16] | Potency [17] | outcome [18] | Potency [19] | outcome [20]

O=C1CC(=O)NC(=O)N1
inactive: Potency [1] | outcome [2] | max response [3] 12.1% | Potency [4] | Potency [5] | Potency [6] | Potency [7] | Potency [8] | outcome [9] | Potency [10] | outcome [11] | Potency [12] | Potency [13] | Potency [14] | Potency [15] | Potency [16] | Potency [17] | Potency [19]

C=CCN1CC[C@]23CCCC[C@H]2[C@H]1Cc1ccc(O)cc13
inactive: Potency [1] | outcome [2] | max response [3] 1.5% | Potency [4] | Potency [5] | Potency [6] | Potency [7] | Potency [8] | outcome [9] | Potency [10] | outcome [11] | Potency [12] | Potency [13] | Potency [14] | Potency [15] | Potency [16] | Potency [17] | Potency [19] | outcome [20]

O=C(Cl)OCc1ccccc1
inactive: Potency [1] | outcome [2] | max response [3] 10.6% | Potency [4] | Potency [5] | Potency [6] | Potency [7] | Potency [8] | outcome [9] | Potency [10] | outcome [11] | Potency [12] | Potency [13] | Potency [14] | Potency [15] | Potency [16] | Potency [17] | outcome [18] | Potency [19] | outcome [20]

CCC1(c2ccccc2)C(=O)N(COC)C(=O)N(COC)C1=O
inactive: Potency [1] | outcome [2] | max response [3] 2.07% | Potency [4] | Potency [5] | Potency [6] | Potency [7] | Potency [8] | outcome [9] | Potency [10] | outcome [11] | Potency [12] | Potency [13] | Potency [14] | Potency [15] | Potency [16] | Potency [17] | outcome [18] | Potency [19] | outcome [20]

CC(C)(C)NC[C@H](O)c1ccc(O)cc1Cl
inactive: Potency [1] | outcome [2] | max response [3] 4.05% | Potency [4] | Potency [5] | Potency [6] | Potency [7] | Potency [8] | outcome [9] | Potency [10] | outcome [11] | Potency [12] | Potency [13] | Potency [14] | Potency [15] | Potency [16] | Potency [17] | outcome [18] | Potency [19] | outcome [20]

CCOC(=O)N(C)N=O
inactive: Potency [1] | outcome [2] | max response [3] 1.11% | Potency [4] | Potency [5] | Potency [6] | Potency [7] | Potency [8] | outcome [9] | Potency [10] | outcome [11] | Potency [12] | Potency [13] | Potency [14] | Potency [15] | Potency [16] | Potency [17] | outcome [18] | Potency [19] | outcome [20]

O=c1[nH]c2ccccc2n1C1CCNCC1
inactive: Potency [1] | outcome [2] | max response [3] 2.11% | Potency [4] | Potency [5] | Potency [6] | Potency [7] | Potency [8] | outcome [9] | Potency [10] | outcome [11] | Potency [12] | Potency [13] | Potency [14] | Potency [15] | Potency [16] | Potency [17] | outcome [18] | Potency [19] | outcome [20]

C[N+]1(C)CCCCC1
inactive: Potency [1] | outcome [2] | max response [3] 19.2% | Potency [4] | Potency [5] | Potency [6] | Potency [7] | Potency [8] | outcome [9] | Potency [10] | outcome [11] | Potency [12] | Potency [13] | Potency [14] | Potency [15] | Potency [16] | Potency [17] | outcome [18] | Potency [19] | outcome [20]

CC(C)(N)Cc1ccccc1Cl
inactive: Potency [1] | outcome [2] | max response [3] 1.76% | Potency [4] | Potency [5] | Potency [6] | Potency [7] | Potency [8] | outcome [9] | Potency [10] | outcome [11] | Potency [12] | Potency [13] | Potency [14] | Potency [15] | Potency [16] | Potency [17] | outcome [18] | Potency [19] | outcome [20]

CCCOc1nn(C(=O)NS(=O)(=O)c2ccccc2C(=O)OC)c(=O)n1C
inactive: Potency [1] | outcome [2] | max response [3] 22.1% | Potency [4] | Potency [5] | Potency [6] | Potency [7] | Potency [8] | outcome [9] | Potency [10] | outcome [11] | Potency [12] | Potency [13] | Potency [14] | Potency [15] | Potency [16] | Potency [17] | outcome [18] | Potency [19] | outcome [20]

O=C(O)c1c(Cl)ccc2cc(Cl)cnc12
inactive: Potency [1] | outcome [2] | max response [3] 17.7% | Potency [4] | Potency [5] | Potency [6] | Potency [7] | Potency [8] | outcome [9] | Potency [10] | outcome [11] | Potency [12] | Potency [13] | Potency [14] | Potency [15] | Potency [16] | Potency [17] | outcome [18] | Potency [19]

CC(=O)CN(CC(C)=O)N=O
inactive: Potency [1] | outcome [2] | max response [3] 5.04% | Potency [4] | Potency [5] | Potency [6] | Potency [7] | Potency [8] | outcome [9] | Potency [10] | outcome [11] | Potency [12] | Potency [13] | Potency [14] | Potency [15] | Potency [16] | Potency [17] | outcome [18] | Potency [19] | outcome [20]

CC1NCCOC1c1ccccc1 (stereo unspecified)
inactive: Potency [1] | outcome [2] | max response [3] 4.25% | Potency [4] | Potency [5] | Potency [6] | Potency [7] | Potency [8] | outcome [9] | Potency [10] | outcome [11] | Potency [12] | Potency [13] | Potency [14] | Potency [15] | Potency [16] | Potency [17] | outcome [18] | Potency [19] | outcome [20]

Source: PubChem BioAssay (Tox21)
